Bioassay records from PubChem BioAssay.
Lmaj promast: Leishmania major promastigote growth inhibition, primary screen; inhibition, % at 10 µM; Leishmania major promastigotes, resazurin fluorescence viability; 9% of 200,000 active; in the data active means inhibition above about 50%;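 further: promastigotes grown with compound for 44 hours at 28 °C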
CHOP inh: inhibitors of CHOP promoter induction, primary screen, cell-based, unfolded protein response, luciferase reporter; AID 2732, 2010; CHO-K1 CHOP-promoter luciferase, tunicamycin-induced, 15-18 h; inhibition, % at 10 µM; 3.8% of 220,000 active;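 active means compounds that reduced the stress-induced luciferase reporter signal by more than about 70% of percent inhibition, limit read from the data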;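 further: 0% = tunicamycin plus vehicle and 100% = wells without tunicamycin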
WT yeast gro inh: growth inhibition of WT strain, primary screen, mitochondrial fusion inhibitor project, WT and mutant strains, chemical genetic | mitochondrial fusion phenotypic screen | inhibition, % at 10 µM | 2.1% of 190,000 active; in the data active means inhibition above about 58%; tested in S. cerevisiae
Arbovirus anti: antivirals against arbovirus infection, primary screen, cell-based, full library, 10K replicate subset; 0.37% of 200,000 active; arbovirus infection cell-based antiviral screen; inhibition, % at 10 µM; in the data active means inhibition above about 30%
Active calls of the source: *; / = no result shown. Hits are enriched below; roughly 12% of the tested compounds scored in any of these assays.

SMILES	Lmaj promast	CHOP inh	WT yeast gro inh	Arbovirus anti
CCc1ccc(NC(=S)NCc2ccccc2)cc1	19	0	70*	12
Cc1ccc(C(=O)Nc2nnc(-c3ccncc3)o2)cc1	53*	-6	6	6
CCN(CC)CCn1c(NCc2ccco2)nc2ccccc21	1	-3	25	-1
COc1ccc2c(c1)CC/C(=C/c1ccncc1)C2=O	75*	3	3	5
O=C(Oc1coc(CSc2ncccn2)cc1=O)c1cccc([N+](=O)[O-])c1	-7	34	9	5
CCN1C(=O)/C(=C\c2nc3ccccc3c(=O)n2CC)c2ccccc21	96*	-19	25	-4
CC1=C(C(=O)N2CCOCC2)C(c2ccc(Cl)cc2)NC(=S)N1 (stereo not given)	-6	7	-5	1
Cc1ccc2cc(CN(Cc3ccccc3)Cc3nnnn3C3CCCC3)c(=O)[nH]c2c1	69*	47	54	-29
CCCC(c1nnnn1CC1CCCO1)N1CCN(c2cc(Cl)ccc2C)CC1 (stereo not given)	18	59	65*	-19
COc1ccc(C(=O)Oc2cccc(/C=N/NC(N)=S)c2)cc1	24	10	-7	2
COc1ccc(-c2csc(NC(=O)c3ccc(OCC(=O)N4CCOCC4)c(OC)c3)n2)cc1	36	-8	-8	44*
C=CCN(CC=C)S(=O)(=O)c1ccc(F)cc1	0	79*	28	7
O=C(N/N=C/c1ccccn1)c1cc(-c2ccc(Cl)cc2)nc2ccccc12	98*	83*	62	-12
COc1ccc(N(CC(=O)NCc2ccccc2C)S(=O)(=O)c2ccccc2[N+](=O)[O-])c(OC)c1	22	30	-9	-7
Cc1ccc(NS(=O)(=O)c2cc(C(=O)NCCSC3CCCCC3)ccc2C)cc1	79*	68	20	-14
O=C(NCc1ccco1)C1CCN(C(=O)c2cc3sccc3n2Cc2ccc(F)cc2)CC1	79*	7	15	-20
O=C(NC(Cc1ccccc1)C(=O)O)c1ccc(S(=O)(=O)N2CCCCC2)cc1 (stereo not given)	55*	2	14	0
CC(=O)c1c(C)nn(CC(O)COc2ccc3c(c2)CCC3)c1C (stereo not given)	-3	21	12	4
COc1ccc(NC(=S)N(CCc2c(C)[nH]c3ccccc23)Cc2cccnc2)cc1	100*	-12	-11	8
CC1(C)CC(=O)C2=C(C1)OC(N)=C(C#N)C21CCN(Cc2ccccc2)CC1	-3	13	3	1
O=C(COC(=O)c1cccc(C(=O)OCC(=O)NCc2ccc(F)cc2)n1)NCc1ccc(F)cc1	-6	2	-10	0
Cc1nc(C)n(CC(O)COc2ccc(C(=O)c3ccccc3)cc2)n1 (stereo not given)	2	-1	-5	0
CC(C)CC(c1nnnn1C(C)C)N1CCN(c2ccccc2)CC1 (stereo not given)	-3	1	12	17
CC(=O)c1ccc(NC(=S)N2CCCCCC2)cc1	-2	-11	-2	-4
NC1=NC(c2ccccc2)N=C(Nc2ccccc2)N1 (stereo not given)	/	-4	/	/
SMILES	Lmaj promast	CHOP inh	WT yeast gro inh	Arbovirus anti
N/C(=N\OC(=O)CC1CCCCC1)c1ccc([N+](=O)[O-])cc1	-10	5	8	-5
Cc1ccc(C2=NOC(C)(c3nnc(-c4ccc(Cl)cc4)o3)C2)cc1 (stereo not given)	/	15	/	/
Cc1nn(-c2ccccc2)c(C)c1/C=N/NC(=O)c1cc(-c2ccccc2)n[nH]1	88*	1	8	2
C=CCNc1ncnc2sc(SC)nc12	/	10	/	/
Cc1ccc(NC(=S)N2CCN(Cc3ccc4c(c3)OCO4)CC2)c(C)c1	89*	/	/	/
O=C1CC(C(=O)N(CC2CCCO2)C(C(=O)NC2CCCCC2)c2ccncc2)CS1 (stereo not given)	-2	16	-14	-3
Oc1ccccc1CNc1ccc(Br)cn1	33	-9	-2	-10
C=CCn1c(SC)nc2sc3c(c2c1=O)CCc1ccccc1-3	54*	55	17	1
COc1ccc(CCNC2CC(C)N(C)CC2C)cc1OC (stereo not given)	69*	47	-5	-9
COc1ccc2nc(NC(=O)c3sc4nc(C)cc(C)c4c3N)sc2c1	/	74*	/	/
O=C(COc1ccccc1-c1ccccc1)NCc1cccc(Cl)c1	17	66	78*	-17
O=C(NCc1ccco1)c1cc2sccc2n1Cc1ccccc1	11	-8	61*	12
C1CCN(c2nc(N3CCCC3)nc(N3CCNCC3)n2)C1	100*	23	-20	-3
COc1ccc(CCc2cc(OC)cc(=O)o2)cc1	/	7	/	/
CCOC(=O)NNc1ccccc1	/	10	/	/
CCOc1ccc(NC(=NCc2ccc3c(c2)OCO3)SC2CC(=O)N(c3ccccc3)C2=O)cc1 (stereo not given)	0	19	5	-17
Cc1cc(N2CCN(C(=O)c3ccco3)CC2)n2ncnc2n1	-2	-27	-14	-2
CC1CC(C)(C)NC(=S)N1CCCC(=O)Nc1ccc(Br)cc1 (stereo not given)	6	7	12	-1
CCC(C(=O)OCn1nnc2ccccc2c1=O)c1ccccc1 (stereo not given)	-3	27	-2	1
S=C(NCCCN1CCOCC1)Nc1ccc(Cl)cc1Cl	99*	6	-7	0
CN1CCN(c2ccc(Cl)cc2NC(=O)/C=C/c2ccc(F)cc2)CC1	94*	21	83*	-31
CC(C)[C@@H](C(=O)N1CCNCC1)n1cc(CCO)nn1	-3	3	-5	5
CCc1ccc(N2C(=O)CC(NNc3nc4ccccc4s3)C2=O)cc1 (stereo not given)	-6	42	-3	-6
Cc1occc1-c1nnc(SCC(=O)N2CCCc3ccccc32)n1Cc1ccco1	74*	38	-2	1
O=C(Cc1ccccc1F)Nc1nc(-c2cccs2)cs1	20	33	2	-4
SMILES	Lmaj promast	CHOP inh	WT yeast gro inh	Arbovirus anti
O=C(Nc1cccc2ccccc12)c1ccc(Br)o1	-1	-4	10	-5
O=C(CSc1nnc(C23CC4CC(CC(C4)C2)C3)o1)Nc1ccc(N2CCOCC2)c(Cl)c1	21	76*	35	-17
Cc1ccc(C)c(NC(=O)CSc2nc3ccc(N4C(=O)c5ccccc5C4=O)cc3s2)c1	99*	31	8	-5
CCOc1ccc(OCC(=O)Nc2ccc(OC)cc2[N+](=O)[O-])cc1	-2	18	1	2
COc1ccccc1NS(=O)(=O)c1cccc(C(=O)N/N=C/c2c(C)nn(-c3ccccc3)c2N2CCCC2)c1	96*	8	7	2
O=C(c1cccc(S(=O)(=O)Nc2cccc(C(F)(F)F)c2)c1)N1CCOCC1	/	-14	/	/
Cc1ccc(-c2cc(-c3ccccc3Cl)[nH]n2)c(O)c1	23	-23	69*	-40
COc1ccc(NC(=S)N(Cc2ccc(C)cc2)Cc2ccccn2)cc1	95*	29	11	6
COc1ccc(Cl)cc1Nc1nc(-c2sc(NC(=O)C(C)(C)C)nc2C)cs1	96*	27	18	8
